# Columns and labels:
# Assay in all cases: PBM binding z-score (relative to random genomic background probes); higher = stronger binding; sequences stand for … in GC…GCGATTGACAGCGTAGAATGAAGG
# [1] = system: RARb homodimer (NR concentration 270 nM)
# Summary of the method: (§1)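 Custom Agilent 4×180K protein-binding microarrays carried double-stranded probes, each with a 34-nt variable region. These regions held direct-repeat seeds, single-nucleotide variants, half-site ablations and random human genomic background sequences. Ligand-free nuclear receptor dimers were incubated on the arrays for 1 h, antibodies against each partner (one per run) detected binding, and scanned fluorescence was regression-normalized. Binding z-scores take the random background probes as reference.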
# [2] = system: RARg:RXRa (NR concentration 270 nM, RXRa partner concentration 90 nM)
# Summary of the method: as §1
# [3] = system: RARg homodimer (NR concentration 270 nM)
# Summary of the method: as §1
# [4] = system: RXRa DBDmut IVT, anti-RXR (DBD mutation: RXRa K156A/R161A, NR concentration 90 nM)
# Summary of the method: as §1
# [5] = system: RXRa homodimer (NR concentration 180 nM)
# Summary of the method: as §1
# [6] = system: THRa homodimer (NR concentration 90 nM)
# Summary of the method: as §1
# [7] = system: VDR homodimer (NR concentration 270 nM)
# Summary of the method: as §1
# [8] = system: THRa:RXRa (NR concentration 90 nM, RXRa partner concentration 90 nM)
# Summary of the method: as §1
# [9] = system: VDR:RXRa (NR concentration 270 nM, RXRa partner concentration 90 nM)
# Summary of the method: as §1
Sequence,PBM binding z-score [1],PBM binding z-score [2],PBM binding z-score [3],PBM binding z-score [4],PBM binding z-score [5],PBM binding z-score [6],PBM binding z-score [7],PBM binding z-score [8],PBM binding z-score [9]
CGTCCAAGGTCAAAGGTCAGGGAAGAGATGACGG,5.58,9.1,8.2,3.54,10.4,2.92,3.13,,
TAGCCTAGGTCATGCGGGCCAGTATAGTGTCGGC,2.89,3.98,4.4,0.813,,0.858,0.814,3.02,
CCTACGGGGCCAAGGTCATTGATCAGTCAAAGCA,3.51,4.02,3.77,1.21,,2.04,3.09,3.47,3.52
ATCGAAAGGTCGCAGGTGAGTATACCCACCCGAA,3.04,4.73,4.6,0.648,,0.171,0.597,2.57,
CAAACTAGGTCACGAAAGGGCAAAGTCGAATGAC,4.43,5.81,6.33,1.77,,1.42,1.35,4.54,5.28
CCAGACAGGTGAAAGGTCACTCAGTCTGGTACGC,4.99,6.66,5.89,1.18,,1.02,2.37,3.75,
TTACCAAGGTTAAAGGTCGTTGATGCACGCCTTG,3.04,5.05,3.09,1.88,,0.88,2.29,3.63,4.55
CCTAGTTGGTCAAGCTCACACACGCTATAGGTAC,0.906,0.632,1.12,0.623,,0.545,0.614,0.136,0.609
CTCGAAAGGTGGTGCTCAGGTGAGTATACCAAAC,0.207,0.0538,-0.152,-0.443,,0.504,-0.0516,1.78,
CGAACTAGGTCACCAGAACAGTGAAGAGGTTGGA,3.14,4.44,5.22,1.11,,0.853,0.565,2.87,1.86
GCTGCTAGGTTAACTGATGGTCAGCTAAAGCTCG,0.815,1.6,0.672,0.235,,-0.683,-0.649,0.689,
CGTCCAAGGTCAATGCTAGGCCAGTGAAAGCATT,3.99,6.23,6.11,3.55,,2.15,2.49,3.96,
ACTAGTTGGTCAGCTGAGGTCACACACAATTCGG,4.52,4.26,4.51,1.35,,4.99,3.54,5.14,
CCGACTGGGTCAAAGGTTACCATACTCAGTACGA,3.42,5.88,4.13,1.23,,0.418,0.82,3.62,
AGTCAAAGTTCATCTAGGTATCGTAAGATATGCT,3.84,5.45,5.99,4.54,,-0.179,5.25,2.8,5.01
TATACAGGGTCAAAGGGCAGAGTACGAATGTCGA,4.22,6.33,5.48,3.14,,1.48,3.82,3.98,
CGTCAAAGTTCAAGCTAACGTAACAGAAAGCAGC,3.86,5.65,6.4,4.63,,-0.403,3.69,1.86,4.18
GATACAGGGTCAATGCCAGAGTACGCGTATTGAT,3.11,4.62,4.35,2.89,,0.742,2.31,2.87,3.93
ACTAGCAGGTCAAGGGTCACTCAAGATTAGTCCG,4.9,6.89,6.42,2.13,,1.42,2.56,4.04,
ACTCGGAGGACAAATGTCAGAGCTACGCCAGTGA,0.623,1.08,1.68,0.614,,-0.331,-0.508,0.512,

Sequence,PBM binding z-score [1],PBM binding z-score [2],PBM binding z-score [3],PBM binding z-score [4],PBM binding z-score [5],PBM binding z-score [6],PBM binding z-score [7],PBM binding z-score [8],PBM binding z-score [9]
TAGCCTAGGTCATTCAGGCGCCAGTATAGAAAGC,2.25,3.97,4.09,1.78,,0.451,1.3,2.7,
AGTCAAAGTTCATCTAGGTAACGAAAGATATGCT,3.88,5.82,6.19,4.79,,0.383,5.04,3.24,4.81
CGTCCAAGGTCATAGGAGGTCATTGAAGACAGAT,5.6,7.14,7.75,4.08,,3.7,6.14,5.39,7.27
CCCACTGGGCCATTCAGAGGTCATTGATCATATG,4.3,4.48,3.31,0.382,,1.52,3.25,3.43,
CCTACTGGGCCATGAAAGGTCATTGATTCAGTGA,4.4,4.23,3.85,0.456,,0.811,2.39,3.58,3.82
CAAACTAGGTCACAGAGGACAAAGTCCGTGCGTA,3.93,4.96,6.01,2.36,,1.94,3.57,3.89,6.52
CCTAGTTGGTCAGGAGGCCACACACCGGATATGA,1.51,0.776,1.23,-0.19,,0.708,0.435,0.326,
CCTAGTTGGGCAGGAGGTCACACACCGGATATGA,3.48,3.98,3.52,-0.0255,,1.57,1.37,3.14,
ACTCGGAGGGCAAAGGTCAGAGCTACGCCAGTGA,4.39,7.23,5.86,1.7,,-0.408,1.05,3.36,4.32
GCTTACGGGTCAAAGGTTAAAGCATGAATAGAAT,3.36,7.28,5.18,2.07,,-0.111,1.4,4,5.38
TCTAGTTGGTCGCGGAGGTCACACACGACGGGTA,3.92,3.94,3.62,0.932,,2.74,2.63,3.45,4.55
TAGCCTAGGTCATAGGGCCAGTATAGTACGCATC,2.98,3.86,3.89,0.967,,0.823,0.453,2.75,1.96
CGGCCAAGGTCAAAGGTCAGTGAAGAGATGACGG,5.37,9.05,8.47,3.57,,2.52,3.31,4.99,
TCTAGTTGGTCATGGAGGTCACACACGACGGGTA,4.43,4.86,5.01,1.01,,2.8,3.38,3.61,5.98
ATCGAATGGTCGTGAGGTGAGTATACAGAAAGGC,0.456,0.502,0.684,-0.556,,1.09,0.0134,1.5,
GCTGCTAGGTCAACTGATGGTCAGCTAAAGCTCG,3.57,5.2,5.18,1.44,,0.814,0.0317,2.99,
ACTAGTTGGTCAGCTGAGGTAACACACAATTCGG,1.07,0.611,0.949,0.36,,1.99,0.0871,3.97,0.448
TTACCAAGGTGAAAGGTCATTGATGCACGCCTTG,4.75,6.91,5.06,1.85,,1.64,3.32,4.42,5.41
CCTTACGGGTCAAGGTTGTAGCACGGGTGGTACG,3.2,4.54,4.07,0.452,,0.122,1.18,2.38,
CCTACTGGGCCATACAGAGGTCATTGATCATATG,3.98,4.45,3.22,0.759,,1.47,4.19,3.15,

Sequence,PBM binding z-score [1],PBM binding z-score [2],PBM binding z-score [3],PBM binding z-score [4],PBM binding z-score [5],PBM binding z-score [6],PBM binding z-score [7],PBM binding z-score [8],PBM binding z-score [9]
GCTTACGGGTCAAAAGTTATAGCATGAATAGAAT,2.05,,3.15,1.93,4.84,-0.478,0.684,2.08,2.93
CCTTACGGGTAACTCCAGGTTATAGCATCGGAGT,0.239,,0.528,-0.483,0.381,0.292,0.21,3.22,0.375
CCGACTGGGGCAACGGTTACCATACTCAGTACGA,0.463,,0.749,-0.399,0.0122,-0.243,-0.248,-0.149,-0.409
TCTCGGAGGACACGAAACGTCAGAGCTCGACATC,0.176,,1.27,0.694,0.0278,0.276,-0.34,1.1,-0.163
TTACCGAGGTGAAAGGTCGTTGATGCACGCCTTG,2.67,,1.87,0.775,6.76,0.983,1.47,3.7,
GCTAGTAGGTCAGTAAAAGGTCACACACCGGTCG,6.06,,7.14,0.784,6.4,1.97,2.37,4.27,4.99
CGAACTAGGTCATCGAGGACAGTGAATACATTGA,3.3,,5.19,2.23,3.01,2.51,2.73,4.11,6.12
ATATGTGGGTTATCGGGTCATTCAGTTTGCGCAT,3.15,2.99,2.07,1.99,,3.41,4.15,3.45,
CCTCGGAGGACAACAGGATGTCAGAGCTGCCAGA,0.537,,1.19,-0.233,-0.144,-0.131,-0.662,0.449,-0.45
CCTAGTTGGTCAAGGTCACACATGCTATAGGTAC,4.33,,4.71,2.2,4.11,4.12,3.99,3.96,4.33
ATCTAAAGGTCGAAGGTGAGTATACCCACCCGAA,2.54,4.32,3.66,1.74,,0.159,0.755,2.21,
CATACAGGGACAGCTAGGCCAGAGTAGGGACGGC,0.286,0.368,0.718,-0.689,,0.148,-0.709,0.703,
ATCGAAAGGTCGAAGGAGAGTATACCCACCCGAA,1.98,,3.81,0.774,3.75,-0.242,0.458,1.76,2.23
CCAACTAGGTCATTGACAGGACAGTGAATAGTAA,2.83,,4.34,2.47,2.61,1.31,1.64,2.88,2.29
ACTAATTGGTCAGCTGAGGTCACACACAATTCGG,4.72,,4.46,1.68,4.65,5.41,3.46,5.12,4.77
GCTGCTAGGTCAACTGAAGGTCAGCTAAAGCTCG,5.31,,7.38,1.68,4.88,1.66,1,4.03,4.15
GATACAGGGTCAGCTAGAGGTCAGAGTATGGAAA,5.26,,7.07,1.95,7.42,1.85,3.45,4.49,6.14
TGGCCTAGGTCATGCGGGCCAGTATAGTGTCGGC,2.85,,4.45,-0.03,3.03,0.284,0.128,2.68,2.64
TCATATAGGTAAAAGGTCAAAGTCGGTGTGGTAA,4.74,6.62,5.95,2.5,,1.47,3.09,3.85,
